Screening data: PubChem BioAssay, National Center for Advancing Translational Sciences (NCATS)
Most compounds without a hit are left out; they make up all but 3% or so of the library.
PNC assembly inh: High Content Assay for Compounds that inhibit the Assembly of the Perinucleolar Compartment; PC3M PTB-GFP, PNC prevalence imaging, 16 h; stronger effect = lower value; activity change (PNC), negative = inhibition, % at 10 µM; 3.1% of 140,000 active;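 active = readout at or below -70, meaning at least 70% loss of cells showing the perinucleolar compartment, a nuclear body marking cancer cells; inconclusive = readout between -30 and a set limit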;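 also: plate controls were DMSO wells for no effect and camptothecin positive control wells for full effect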
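Read-out is percentage of cells bearing a perinucleolar compartment, from automated 20x imaging of fixed, Hoechst-stained PC3M PTB-GFP cells. Cells were seeded 4 h, then exposed 16 h to compound (23 nl of library stock) in duplicate plates.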
ALOX12 inhib: qHTS Assay for Inhibitors of 12-hLO (12-human lipoxygenase). purified 12-hLO, xylenol orange hydroperoxide absorbance. Potency, µM (titrated, usually from 57.1 µM), inactives show at the highest dose activity change, negative = inhibition, usual class: inhibitors. 0.12% of 150,000 active; also: potency is read from the fitted curve at half-maximal effect; nearly all actives have a fitted effect of over 55% in size
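Hydroperoxide output read as Fe(III)-xylenol orange absorbance, 573-to-405 nm ratio, after 30 min reaction with 40 uM arachidonic acid. Enzyme: 150 nM purified human 12hLO, 15 min compound preincubation; 25 mM Hepes pH 7.0, room temperature.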
15-hLO-2 inh: qHTS Assay for Inhibitors of 15-hLO-2 (15-human lipoxygenase 2) | 0.56% of 110,000 active | Polyunsaturated fatty acid lipoxygenase ALOX15B (Homo sapiens), O15296 | Potency, µM (doses to about 57.1 µM), without a hit: at the highest dose activity change, negative = inhibition, usual class: inhibitors | purified 15hLO-2, xylenol orange hydroperoxide absorbance; also: potency is read from the fitted curve at half-maximal effect; nearly all actives have a fitted effect of over 60% in size
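Purified human 15hLO-2 (50 nM) preincubated 15 min with compound, then 45 uM arachidonic acid for 90 min at RT in 25 mM Hepes pH 7.5, 0.01% Triton X-100. Hydroperoxide detected by Fe-xylenol orange; 573/405 nm absorbance ratio.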
IMPase cell inh: qHTS Assay for Identifying the Cell-Membrane Permeable IMPase Inhibitors; CHO-M1 cells, IP1 accumulation, HTRF TR-FRET ratio; Inositol monophosphatase 1 (Rattus norvegicus), P97697; inhibition (IP1 accumulation), % at 46.1 µM; AID 901, 2007; 120,000 tested, under 10 active; active = well fitted curve in the direction sought with a large enough effect in the signal ratio, not every such curve was filed as active; inconclusive = small, poorly fitted or top-dose-only effect, or a change in a side signal; inactive = no such curve, though single readings can be large or run the other way; the % refers to the signal ratio;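 also: cells stimulated with carbachol in lithium chloride buffer; plate controls were DMSO basal wells for no effect and reference inhibitor wells for full effect; higher means more IMPase inhibition seen as more IP1 and lower FRET ratio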
Target sequence (P97697 whole entry, looked up): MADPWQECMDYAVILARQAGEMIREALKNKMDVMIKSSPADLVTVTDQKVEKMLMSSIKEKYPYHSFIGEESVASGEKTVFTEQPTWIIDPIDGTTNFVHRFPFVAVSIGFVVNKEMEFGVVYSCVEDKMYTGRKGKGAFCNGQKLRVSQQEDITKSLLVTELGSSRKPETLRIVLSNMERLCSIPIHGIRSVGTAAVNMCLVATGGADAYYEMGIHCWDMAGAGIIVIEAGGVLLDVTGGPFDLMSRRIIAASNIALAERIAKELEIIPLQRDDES
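CHO-M1, 2000 cells/well, cultured 16–30 h; cpd up to 46 uM; carbachol (50 uM solution, stimulation buffer w/ 50 mM LiCl, pH 7.4), 30 min 37C; IP-One TR-FRET, 10 min RT; Ex 320/Em 665, 620; Hill-fit AC50.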
Active calls of the source: *; ? = inconclusive; . = not tested or not shown; [ ] = remark or other dose. Unless noted, calls follow the shape of the dose curve; as a rule, active = well fitted curve in the direction sought with a large enough effect; inconclusive = small, poorly fitted or top-dose-only effect, or another doubt; inactive = no such curve, though single readings can be large; an effect the other way counts as inactive or inconclusive. Unless noted, % is scaled to controls: 0 for no effect and ±100 for the full control effect.

SMILES	PNC assembly inh	ALOX12 inhib	15-hLO-2 inh	IMPase cell inh
COc1cc2c(cc1OC)-c1cc3nc4ccccc4nc3n1C(C)(C)C2	.	-22.2%	25.1µM*	-7.2
Cc1cccc(C(=O)Nc2ccc(O)c3c(=O)cc(-c4ccccc4Cl)oc23)c1	60.3	3.4%	.	.
COc1cc(/C=C/C(=O)OCC(=O)NC(=O)NC23CC4CC(CC(C4)C2)C3)ccc1OCC#N	?	-1.4%	.	.
CC(=O)OCC#CCSc1nnc(-c2cccc(Br)c2)o1	.	.	.	5.6
COC(=O)c1ccccc1N/C=C1\CCc2c(c(C)nn2-c2ccccn2)C1=O	?	-20.7%	2.51µM*	7.6
COC(=O)c1[nH]c2ccc(F)cc2c1NC(=O)CCN1CCN(Cc2ccc3c(c2)OCO3)CC1	-11.8	1.6%	29.7%	18.8
O=C(NCCc1ccccc1)c1cccnc1	-2.9	5.4%	5.6%	-7.6
CCC(C)Oc1cccc(OCCCCN2C(=O)NC(C)(C)C2=O)c1 (configuration not stated)	-95.9*	2.0%	9.7%	-7.6
CCOC(=O)C1=C(N)Oc2c(oc(CO)cc2=O)C1c1ccc(F)cc1 (configuration not stated)	-100.0*	-2.6%	.	11.0
Cc1cccc(OCCCC(=O)NC(C)c2ccccc2)c1 (configuration not stated)	-5.2	-6.9%	4.4%	8.3
CC[n+]1c(C)sc2c(C)cc(C)cc21	-99.2*	-6.5%	-7.6%[11.4 µM]	0.2[1.84 µM]
Cc1cc(Cl)ccc1N=c1ssnc1Cl	27.6	-23.2%	?	2.9
C/C=C/COc1nc2c(c(=O)n(C)c(=O)n2C)n1C	-100.0*	1.9%	.	8.3
CCCCSc1nnc(CCCCCNC(=O)OC(C)(C)C)o1	?	-3.0%	9.6%	-3.6
CN(C)CCNS(=O)(=O)c1ccc(Cl)cc1	-100.0*	-0.8%	.	-6.1
CC1(CCc2ccccc2)NC(=S)N(c2ccc(Cl)cc2)N1 (configuration not stated)	-5.2	?	.	.
CC(=O)Nc1sc2c(c1C(c1ccc(Cl)cc1)N1CCOCC1)CCCC2 (configuration not stated)	-105.8*	-21.7%	6.8%	8.3
Cc1cccc(N2CCN(C(=O)C3CCN(c4nnc(-n5cccc5)s4)CC3)CC2C)c1 (configuration not stated)	-112.2*	-1.0%	.	12.5
Cc1cc(C)nc(/N=c2/ssnc2Cl)c1	-26.9	-13.8%	-14.0%	15.5
COCCn1c(SC(C)C(=O)Nc2ncc(Cl)cc2Cl)nc2ccccc21 (configuration not stated)	-103.2*	-1.1%	3.0%	3.1
COc1nnc(-c2ccc(N3CCCCC3)c(NC(=O)c3ccccc3Cl)c2)c2ccccc12	.	.	.	8.4
CC1(C(=O)NCc2ccccn2)C=CCN1C(=O)c1ccccc1 (configuration not stated)	-118.9*	-2.0%	-3.0%	.
COc1ccc(-c2cc(C(=O)N3CCOCC3)no2)cc1OC	-8.5	-2.8%	-7.4%	-2.1
Cc1sc2ncn(CC(=O)OC(C)C)c(=O)c2c1C	?	-1.7%	-3.6%	-6.0
CCCCN(C)S(=O)(=O)c1ccc(C(=O)N=c2sc3cc(NC(C)=O)ccc3n2C)cc1	-94.4*	-0.1%	.	.
SMILES	PNC assembly inh	ALOX12 inhib	15-hLO-2 inh	IMPase cell inh
COc1ccc(-c2cc3nc(C)cc(NCCO)n3n2)cc1	?	3.2%	16.1%	-9.1
Cc1ccc2[nH]c(=O)c(CN(Cc3ccccc3)Cc3nnnn3C3CCCC3)cc2c1	-93.3*	-4.5%	-1.4%	6.3
Cc1ccc(C)c(NS(=O)(=O)c2cc(C(=O)O)ccc2Cl)c1	.	-0.9%	.	.
O=S(=O)(Nc1cccnc1)c1cccc(C(F)(F)F)c1	-91.5*	-4.9%	-0.5%	-6.7
N#CCC1c2ccccc2CCN1C(=O)Nc1cccc(Cl)c1 (configuration not stated)	24.5	-0.6%	1.0%	10.2
C/C(=C\C(=S)Nc1ccccc1)Nc1cccc2ccccc12	?	-9.3%	.	.
Cc1ccc(-c2nn(CC(=O)NCc3ccco3)c(=O)c3ccccc23)cc1	-110.7*	-0.4%	-1.1%	4.5
CC1CCN(CC(=O)Nc2sc3c(c2C#N)CCC3)CC1	8.6	-6.7%	-13.9%	7.0
COCCn1c(Cc2ccccc2)nnc1SCC(=O)N1CCCCC1C (configuration not stated)	-16.4	1.5%	1.3%	1.3
CN1CCN(c2ccnc(-c3cccc(NS(C)(=O)=O)c3)n2)CC1	.	1.5%	0.3%	.
Cc1ccc(NC(=O)Cn2cnc3c(cnn3C(C)(C)C)c2=O)cc1	-100.0*	0.2%	-6.8%	0.2
CC(C)(C)OC(=O)N[C@H](Cc1ccccc1)C(=O)N1CCC(C(=O)O)CC1	-83.4*	-4.5%	4.9%	-7.7
NC(=S)N=Nc1c(O)n(Cc2ccccc2)c2ccccc12	-100.0*	1.5%	.	.
COc1ccc(-c2c(N)nnc3c2[nH]c2ccccc23)cc1OC	13.0	-5.3%	22.8%	-6.9
CS(=O)(=O)N(Cc1ccco1)Cc1ccccc1Cl	25.2	1.9%	-3.5%	2.9
O=C(NCc1ccccc1Cl)c1ccc2nc[nH]c2c1	-15.3	1.7%	.	6.5
N/C(Cc1cccs1)=N\OC(=O)COc1ccccc1	-3.3	-4.8%	6.0%	-1.8
O=c1oc(-c2ccc(F)cc2)nc2ccsc12	-111.4*	-2.7%	0.1%	0.5
CCOC(=O)N1CCC(NC(=O)CCN2C(=O)C3C4C=CC(C4)C3C2=O)CC1 (configuration not stated)	-101.5*	-3.4%	2.3%	-2.9
Cc1csc(=O)n1CC(=O)OCc1cccc2ccccc12	-100.0*	6.6%	.	-0.2
NC(=O)CSc1nnc2n(-c3ccccc3)c(=O)c3c4c(sc3n12)CCCCC4	-81.4*	-4.5%	5.4%	1.8
COc1cccc(/C(C#N)=C/c2c(-c3ccc(Cl)cc3)nc3c(C)cccn23)c1	-99.4*	-3.0%	7.5%	8.9
O=S(=O)(Nc1cccc(-c2nc3cccnc3s2)c1)c1ccc2c(c1)OCCO2	-19.7	-9.5%	-6.9%	-3.1
CCC(C)NC(=O)c1n[nH]c(=O)c2ccccc12 (configuration not stated)	-100.0*	-5.1%	1.0%	-0.7
COCCN1C(=O)c2ccc(C(=O)Nc3nccs3)cc2C1=O	-111.0*	-4.3%	-2.4%	-3.8
O=C1CC(Nc2ccc(N3CCOCC3)cc2)C(=O)N1Cc1ccccc1 (configuration not stated)	-118.9*	?	.	2.5
CCOc1cc(C(=O)Nc2ccc3c(c2)OCO3)ccc1OCCOc1ccccc1Cl	-86.9*	-7.3%	7.1%	11.9
Brc1ccccc1-c1nnc(-c2cccnc2)o1	-81.2*	-2.2%	-0.6%	4.0
Cc1cc(Cl)ccc1OCCCC(=O)N1CCCc2ccccc21	-93.7*	-10.4%	-3.7%	7.8
